Laboratory results published in ChEMBL document CHEMBL1961873, “Compounds: GSK PKIS; Assays: Nanosyn kinase panel” (2012).

Legend:
[1] = molecular target: T1, Inhibitor of nuclear factor kappa-B kinase subunit epsilon (Homo sapiens) (UniProt Q14164); conditions: at 1 µM;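 further: reported values are averaged percent inhibition figures against human IKKε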
T1 sequence (whole entry): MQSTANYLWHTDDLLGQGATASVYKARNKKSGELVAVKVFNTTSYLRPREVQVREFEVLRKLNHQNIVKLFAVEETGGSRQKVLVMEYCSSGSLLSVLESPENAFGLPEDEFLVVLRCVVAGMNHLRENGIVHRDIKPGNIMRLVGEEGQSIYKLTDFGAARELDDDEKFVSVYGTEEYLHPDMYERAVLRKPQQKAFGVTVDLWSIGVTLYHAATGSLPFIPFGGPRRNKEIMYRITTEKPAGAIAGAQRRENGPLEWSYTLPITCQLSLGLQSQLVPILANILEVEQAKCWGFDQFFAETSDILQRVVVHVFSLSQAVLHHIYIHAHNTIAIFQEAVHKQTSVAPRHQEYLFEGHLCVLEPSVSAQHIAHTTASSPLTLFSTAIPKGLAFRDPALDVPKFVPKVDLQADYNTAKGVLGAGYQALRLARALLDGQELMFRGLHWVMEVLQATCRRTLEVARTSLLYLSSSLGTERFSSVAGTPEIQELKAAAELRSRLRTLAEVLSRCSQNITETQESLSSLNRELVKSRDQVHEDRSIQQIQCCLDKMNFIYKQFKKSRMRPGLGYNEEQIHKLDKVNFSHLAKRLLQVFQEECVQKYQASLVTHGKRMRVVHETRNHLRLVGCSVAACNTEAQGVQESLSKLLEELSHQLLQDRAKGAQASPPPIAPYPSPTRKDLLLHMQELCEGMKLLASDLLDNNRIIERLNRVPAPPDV

[2] = molecular target: T2, Serine/threonine-protein kinase Nek1 (Homo sapiens) (UniProt Q96PY6); conditions: at 0.1 µM
T2 sequence (whole entry): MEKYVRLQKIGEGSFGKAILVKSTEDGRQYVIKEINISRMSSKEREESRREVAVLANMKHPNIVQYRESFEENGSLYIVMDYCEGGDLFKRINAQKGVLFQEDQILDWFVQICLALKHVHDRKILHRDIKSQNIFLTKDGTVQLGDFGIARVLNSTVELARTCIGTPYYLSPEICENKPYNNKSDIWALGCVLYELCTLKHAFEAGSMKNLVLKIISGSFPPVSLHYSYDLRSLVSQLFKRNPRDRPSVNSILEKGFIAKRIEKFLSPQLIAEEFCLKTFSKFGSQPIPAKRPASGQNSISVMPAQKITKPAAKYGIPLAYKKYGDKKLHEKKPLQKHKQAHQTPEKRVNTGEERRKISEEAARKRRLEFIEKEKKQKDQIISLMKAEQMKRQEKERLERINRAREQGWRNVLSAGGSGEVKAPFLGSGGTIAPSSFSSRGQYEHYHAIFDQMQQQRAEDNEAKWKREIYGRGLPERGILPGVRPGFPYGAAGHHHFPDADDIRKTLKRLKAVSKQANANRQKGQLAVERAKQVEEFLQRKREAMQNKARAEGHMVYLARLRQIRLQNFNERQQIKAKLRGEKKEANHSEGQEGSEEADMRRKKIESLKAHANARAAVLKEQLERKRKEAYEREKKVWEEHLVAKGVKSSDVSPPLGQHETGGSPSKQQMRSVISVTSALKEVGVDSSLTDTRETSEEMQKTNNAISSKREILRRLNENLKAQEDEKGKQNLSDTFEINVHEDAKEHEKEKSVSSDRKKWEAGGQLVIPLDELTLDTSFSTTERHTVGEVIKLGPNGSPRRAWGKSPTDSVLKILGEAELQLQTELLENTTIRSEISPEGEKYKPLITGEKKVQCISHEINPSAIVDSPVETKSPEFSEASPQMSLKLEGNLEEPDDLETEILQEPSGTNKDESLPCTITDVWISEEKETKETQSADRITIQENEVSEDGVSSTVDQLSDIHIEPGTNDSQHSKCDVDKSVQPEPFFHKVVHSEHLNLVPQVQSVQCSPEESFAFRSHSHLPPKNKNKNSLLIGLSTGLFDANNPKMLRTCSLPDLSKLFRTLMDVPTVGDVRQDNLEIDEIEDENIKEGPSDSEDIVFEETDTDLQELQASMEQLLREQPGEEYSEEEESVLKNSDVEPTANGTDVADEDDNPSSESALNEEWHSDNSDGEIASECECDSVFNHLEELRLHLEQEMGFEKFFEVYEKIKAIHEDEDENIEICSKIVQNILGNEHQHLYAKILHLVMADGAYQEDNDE

[3] = molecular target: T2, Serine/threonine-protein kinase Nek1 (Homo sapiens); conditions: at 1 µM
[4] = molecular target: T3, Serine/threonine-protein kinase Nek2 (Homo sapiens) (UniProt P51955); conditions: at 0.1 µM
T3 sequence (whole entry): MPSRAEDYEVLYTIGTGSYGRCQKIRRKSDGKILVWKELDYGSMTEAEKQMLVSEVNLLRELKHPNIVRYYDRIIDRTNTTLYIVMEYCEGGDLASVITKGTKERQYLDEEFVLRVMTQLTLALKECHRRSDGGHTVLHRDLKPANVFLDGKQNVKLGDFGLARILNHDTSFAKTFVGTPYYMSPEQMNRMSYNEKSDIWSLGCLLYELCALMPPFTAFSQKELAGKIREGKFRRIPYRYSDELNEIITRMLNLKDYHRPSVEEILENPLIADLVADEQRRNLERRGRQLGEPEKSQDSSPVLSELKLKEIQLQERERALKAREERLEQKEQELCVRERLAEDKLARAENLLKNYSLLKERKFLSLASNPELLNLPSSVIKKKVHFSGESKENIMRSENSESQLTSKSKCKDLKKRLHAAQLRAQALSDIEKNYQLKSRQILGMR

[5] = molecular target: T3, Serine/threonine-protein kinase Nek2 (Homo sapiens); conditions: at 1 µM
[6] = molecular target: Serine/threonine-protein kinase Nek6 (Homo sapiens) (UniProt Q9HC98); conditions: at 0.1 µM
[7] = molecular target: Serine/threonine-protein kinase Nek6 (Homo sapiens) (UniProt Q9HC98); conditions: at 1 µM
[8] = molecular target: Serine/threonine-protein kinase Nek7 (Homo sapiens) (UniProt Q8TDX7); conditions: at 0.1 µM
[9] = molecular target: Serine/threonine-protein kinase Nek7 (Homo sapiens) (UniProt Q8TDX7); conditions: at 1 µM
[10] = molecular target: T4, Serine/threonine-protein kinase Nek9 (Homo sapiens) (UniProt Q8TD19); conditions: at 0.1 µM
T4 sequence (whole entry): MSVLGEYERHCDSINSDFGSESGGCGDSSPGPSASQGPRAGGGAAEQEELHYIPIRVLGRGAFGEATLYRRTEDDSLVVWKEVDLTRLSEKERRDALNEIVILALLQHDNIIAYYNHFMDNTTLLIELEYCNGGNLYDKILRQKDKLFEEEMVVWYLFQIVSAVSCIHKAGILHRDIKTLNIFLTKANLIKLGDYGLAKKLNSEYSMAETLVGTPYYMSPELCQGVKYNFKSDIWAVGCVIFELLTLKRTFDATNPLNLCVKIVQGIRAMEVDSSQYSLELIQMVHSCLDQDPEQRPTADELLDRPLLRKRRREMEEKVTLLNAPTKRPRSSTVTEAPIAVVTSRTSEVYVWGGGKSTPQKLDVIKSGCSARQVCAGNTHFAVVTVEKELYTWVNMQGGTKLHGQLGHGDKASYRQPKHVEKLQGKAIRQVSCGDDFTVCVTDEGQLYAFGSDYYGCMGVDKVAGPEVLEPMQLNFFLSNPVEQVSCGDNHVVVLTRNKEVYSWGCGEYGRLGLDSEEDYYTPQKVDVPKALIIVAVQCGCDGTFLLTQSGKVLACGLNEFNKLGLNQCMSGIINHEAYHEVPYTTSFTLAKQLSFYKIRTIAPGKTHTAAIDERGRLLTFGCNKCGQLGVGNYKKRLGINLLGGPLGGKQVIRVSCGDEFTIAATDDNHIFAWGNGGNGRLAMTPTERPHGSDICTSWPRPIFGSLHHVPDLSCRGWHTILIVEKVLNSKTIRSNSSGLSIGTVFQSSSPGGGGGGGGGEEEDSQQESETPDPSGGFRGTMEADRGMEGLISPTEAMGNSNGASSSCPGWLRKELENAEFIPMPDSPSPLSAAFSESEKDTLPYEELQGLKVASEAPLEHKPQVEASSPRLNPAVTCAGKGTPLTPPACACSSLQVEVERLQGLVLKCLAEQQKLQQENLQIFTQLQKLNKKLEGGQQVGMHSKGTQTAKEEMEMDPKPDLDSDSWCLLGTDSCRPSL

[11] = molecular target: T4, Serine/threonine-protein kinase Nek9 (Homo sapiens); conditions: at 1 µM
[12] = molecular target: Serine/threonine-protein kinase PLK1 (Homo sapiens) (UniProt P53350); conditions: at 0.1 µM
[13] = molecular target: Serine/threonine-protein kinase PLK1 (Homo sapiens) (UniProt P53350); conditions: at 1 µM
[14] = molecular target: T5, Dual specificity protein kinase TTK (Homo sapiens) (UniProt P33981); conditions: at 0.1 µM
T5 sequence (whole entry): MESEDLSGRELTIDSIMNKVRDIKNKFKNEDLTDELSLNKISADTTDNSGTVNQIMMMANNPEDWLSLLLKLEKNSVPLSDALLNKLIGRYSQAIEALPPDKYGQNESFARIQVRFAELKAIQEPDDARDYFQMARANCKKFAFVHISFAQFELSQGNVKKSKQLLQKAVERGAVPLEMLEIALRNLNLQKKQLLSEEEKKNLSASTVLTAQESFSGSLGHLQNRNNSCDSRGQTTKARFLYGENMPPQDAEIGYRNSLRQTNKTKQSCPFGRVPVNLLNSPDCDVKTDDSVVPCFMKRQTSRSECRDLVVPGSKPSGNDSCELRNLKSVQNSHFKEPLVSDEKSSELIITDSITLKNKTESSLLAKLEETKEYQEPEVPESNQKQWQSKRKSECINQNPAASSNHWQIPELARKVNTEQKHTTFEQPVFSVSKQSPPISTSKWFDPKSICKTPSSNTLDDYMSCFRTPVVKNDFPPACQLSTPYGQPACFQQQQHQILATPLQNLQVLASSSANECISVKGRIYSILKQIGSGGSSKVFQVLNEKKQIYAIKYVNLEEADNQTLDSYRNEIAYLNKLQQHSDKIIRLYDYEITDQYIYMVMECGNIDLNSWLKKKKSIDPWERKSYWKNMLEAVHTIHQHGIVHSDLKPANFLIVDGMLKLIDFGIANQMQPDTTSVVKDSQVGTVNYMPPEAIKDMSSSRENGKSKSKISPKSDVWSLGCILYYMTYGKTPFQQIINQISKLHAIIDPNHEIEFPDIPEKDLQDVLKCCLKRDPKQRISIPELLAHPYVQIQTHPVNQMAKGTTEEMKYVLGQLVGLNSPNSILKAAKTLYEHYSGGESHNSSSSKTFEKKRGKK

[15] = system: T6, Receptor-type tyrosine-protein kinase FLT3 (Homo sapiens), P36888 [D835Y]; conditions: at 1 µM
T6 sequence (whole entry): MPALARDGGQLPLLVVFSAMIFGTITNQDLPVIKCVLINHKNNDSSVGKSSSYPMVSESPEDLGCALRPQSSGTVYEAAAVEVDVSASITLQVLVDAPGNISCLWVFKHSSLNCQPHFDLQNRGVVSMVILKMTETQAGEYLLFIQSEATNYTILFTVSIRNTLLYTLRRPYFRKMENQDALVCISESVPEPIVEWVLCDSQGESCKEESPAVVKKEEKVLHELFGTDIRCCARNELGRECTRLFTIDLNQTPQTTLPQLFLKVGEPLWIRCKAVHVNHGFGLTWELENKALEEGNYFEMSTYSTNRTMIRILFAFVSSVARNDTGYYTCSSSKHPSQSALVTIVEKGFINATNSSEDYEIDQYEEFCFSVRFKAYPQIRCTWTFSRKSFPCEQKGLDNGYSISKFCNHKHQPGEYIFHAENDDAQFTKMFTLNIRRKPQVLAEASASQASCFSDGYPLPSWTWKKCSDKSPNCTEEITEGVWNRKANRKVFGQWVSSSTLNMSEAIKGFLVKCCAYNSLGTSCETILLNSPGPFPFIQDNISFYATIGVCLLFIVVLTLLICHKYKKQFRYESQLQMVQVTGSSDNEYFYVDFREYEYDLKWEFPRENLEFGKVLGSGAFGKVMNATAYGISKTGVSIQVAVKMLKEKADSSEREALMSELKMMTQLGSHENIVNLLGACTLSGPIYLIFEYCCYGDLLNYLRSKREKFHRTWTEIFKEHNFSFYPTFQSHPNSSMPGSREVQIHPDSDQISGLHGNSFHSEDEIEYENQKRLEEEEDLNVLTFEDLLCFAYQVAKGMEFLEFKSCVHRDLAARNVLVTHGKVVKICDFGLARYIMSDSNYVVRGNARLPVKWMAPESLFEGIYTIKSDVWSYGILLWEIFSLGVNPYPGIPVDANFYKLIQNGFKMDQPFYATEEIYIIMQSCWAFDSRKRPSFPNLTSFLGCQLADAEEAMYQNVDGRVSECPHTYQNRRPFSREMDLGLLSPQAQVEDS

[16] = molecular target: Vascular endothelial growth factor receptor 3 (Homo sapiens) (UniProt P35916); conditions: at 0.1 µM
[17] = molecular target: Vascular endothelial growth factor receptor 3 (Homo sapiens) (UniProt P35916); conditions: at 1 µM
[18] = molecular target: Macrophage colony-stimulating factor 1 receptor (Homo sapiens) (UniProt P07333); conditions: at 0.1 µM
[19] = molecular target: Macrophage colony-stimulating factor 1 receptor (Homo sapiens) (UniProt P07333); conditions: at 1 µM
[20] = molecular target: Tyrosine-protein kinase Fyn (Homo sapiens) (UniProt P06241); conditions: at 0.1 µM
Chain of Tyrosine-protein kinase Fyn (Homo sapiens) (P06241 2-537 limits assumed): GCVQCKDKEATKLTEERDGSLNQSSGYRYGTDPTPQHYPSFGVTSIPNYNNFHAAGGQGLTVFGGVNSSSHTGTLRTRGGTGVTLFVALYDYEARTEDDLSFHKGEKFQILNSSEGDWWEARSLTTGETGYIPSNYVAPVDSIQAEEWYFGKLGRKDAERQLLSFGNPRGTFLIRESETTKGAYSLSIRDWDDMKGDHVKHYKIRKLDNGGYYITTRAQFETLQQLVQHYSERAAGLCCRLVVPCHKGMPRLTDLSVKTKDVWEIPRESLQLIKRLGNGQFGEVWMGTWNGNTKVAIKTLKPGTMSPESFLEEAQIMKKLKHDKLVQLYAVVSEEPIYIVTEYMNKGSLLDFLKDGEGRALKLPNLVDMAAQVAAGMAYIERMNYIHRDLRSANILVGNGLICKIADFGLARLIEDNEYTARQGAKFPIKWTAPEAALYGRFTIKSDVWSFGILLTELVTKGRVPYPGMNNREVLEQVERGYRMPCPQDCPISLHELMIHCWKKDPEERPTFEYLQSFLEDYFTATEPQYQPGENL

Chain of Macrophage colony-stimulating factor 1 receptor (Homo sapiens) (P07333 whole entry): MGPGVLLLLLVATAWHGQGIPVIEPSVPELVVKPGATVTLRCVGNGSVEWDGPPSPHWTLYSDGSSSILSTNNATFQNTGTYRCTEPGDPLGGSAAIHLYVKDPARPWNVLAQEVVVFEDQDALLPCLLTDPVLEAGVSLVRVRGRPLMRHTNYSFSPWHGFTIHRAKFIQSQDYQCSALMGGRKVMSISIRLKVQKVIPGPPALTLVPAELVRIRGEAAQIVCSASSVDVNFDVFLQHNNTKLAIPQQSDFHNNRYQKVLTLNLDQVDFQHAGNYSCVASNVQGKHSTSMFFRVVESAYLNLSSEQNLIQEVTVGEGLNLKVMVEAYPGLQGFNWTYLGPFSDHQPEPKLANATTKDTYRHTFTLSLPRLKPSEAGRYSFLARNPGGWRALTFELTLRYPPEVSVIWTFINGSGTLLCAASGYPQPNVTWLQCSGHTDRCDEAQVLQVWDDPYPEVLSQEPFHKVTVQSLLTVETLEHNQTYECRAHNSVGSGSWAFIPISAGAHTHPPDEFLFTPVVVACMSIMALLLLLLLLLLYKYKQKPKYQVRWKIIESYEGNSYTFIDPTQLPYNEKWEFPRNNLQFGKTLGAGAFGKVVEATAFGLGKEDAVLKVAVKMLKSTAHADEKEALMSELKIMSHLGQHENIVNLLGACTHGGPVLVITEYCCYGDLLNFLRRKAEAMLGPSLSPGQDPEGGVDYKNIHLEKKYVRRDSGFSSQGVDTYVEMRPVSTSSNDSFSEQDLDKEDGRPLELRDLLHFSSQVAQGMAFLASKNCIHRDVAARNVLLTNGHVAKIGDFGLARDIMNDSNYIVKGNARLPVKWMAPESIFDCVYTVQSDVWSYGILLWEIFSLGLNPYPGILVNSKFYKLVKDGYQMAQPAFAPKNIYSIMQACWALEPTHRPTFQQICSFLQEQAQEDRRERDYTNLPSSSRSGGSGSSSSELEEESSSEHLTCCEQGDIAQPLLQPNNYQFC
Chain of Serine/threonine-protein kinase Nek6 (Homo sapiens) (Q9HC98 whole entry): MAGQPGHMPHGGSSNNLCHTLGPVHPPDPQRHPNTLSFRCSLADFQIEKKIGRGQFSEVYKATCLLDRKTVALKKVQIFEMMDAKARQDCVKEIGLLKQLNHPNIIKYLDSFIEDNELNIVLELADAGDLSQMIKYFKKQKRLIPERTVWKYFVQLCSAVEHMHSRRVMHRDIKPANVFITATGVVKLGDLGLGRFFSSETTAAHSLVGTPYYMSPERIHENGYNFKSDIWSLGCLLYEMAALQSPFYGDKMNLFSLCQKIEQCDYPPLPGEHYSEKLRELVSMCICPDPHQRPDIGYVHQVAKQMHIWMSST
Chain of Serine/threonine-protein kinase PLK1 (Homo sapiens) (P53350 whole entry): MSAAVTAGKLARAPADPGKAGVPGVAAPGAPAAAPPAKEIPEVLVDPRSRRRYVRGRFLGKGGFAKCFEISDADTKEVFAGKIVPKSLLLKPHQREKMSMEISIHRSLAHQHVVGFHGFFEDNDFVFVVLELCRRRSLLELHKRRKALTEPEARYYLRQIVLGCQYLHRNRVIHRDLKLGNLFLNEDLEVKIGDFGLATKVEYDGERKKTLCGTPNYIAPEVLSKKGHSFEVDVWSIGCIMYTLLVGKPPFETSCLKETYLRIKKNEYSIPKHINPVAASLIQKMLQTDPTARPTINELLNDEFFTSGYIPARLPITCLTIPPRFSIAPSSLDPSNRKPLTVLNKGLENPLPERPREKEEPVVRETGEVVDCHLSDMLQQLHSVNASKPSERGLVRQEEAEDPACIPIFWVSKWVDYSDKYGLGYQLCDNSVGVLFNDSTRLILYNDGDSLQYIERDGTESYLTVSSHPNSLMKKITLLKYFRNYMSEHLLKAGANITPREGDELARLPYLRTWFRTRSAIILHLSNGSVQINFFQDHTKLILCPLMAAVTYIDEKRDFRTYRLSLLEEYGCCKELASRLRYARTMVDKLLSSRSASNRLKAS
Chain of Serine/threonine-protein kinase Nek7 (Homo sapiens) (Q8TDX7 whole entry, looked up): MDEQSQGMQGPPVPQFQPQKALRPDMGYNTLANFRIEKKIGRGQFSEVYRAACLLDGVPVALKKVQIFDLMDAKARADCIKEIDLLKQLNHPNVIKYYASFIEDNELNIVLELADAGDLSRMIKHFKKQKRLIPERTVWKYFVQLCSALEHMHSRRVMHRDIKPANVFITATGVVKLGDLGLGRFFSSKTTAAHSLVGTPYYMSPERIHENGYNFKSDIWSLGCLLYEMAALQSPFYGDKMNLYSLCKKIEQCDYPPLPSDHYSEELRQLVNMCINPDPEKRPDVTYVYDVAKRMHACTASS
Chain of Vascular endothelial growth factor receptor 3 (Homo sapiens) (P35916 whole entry): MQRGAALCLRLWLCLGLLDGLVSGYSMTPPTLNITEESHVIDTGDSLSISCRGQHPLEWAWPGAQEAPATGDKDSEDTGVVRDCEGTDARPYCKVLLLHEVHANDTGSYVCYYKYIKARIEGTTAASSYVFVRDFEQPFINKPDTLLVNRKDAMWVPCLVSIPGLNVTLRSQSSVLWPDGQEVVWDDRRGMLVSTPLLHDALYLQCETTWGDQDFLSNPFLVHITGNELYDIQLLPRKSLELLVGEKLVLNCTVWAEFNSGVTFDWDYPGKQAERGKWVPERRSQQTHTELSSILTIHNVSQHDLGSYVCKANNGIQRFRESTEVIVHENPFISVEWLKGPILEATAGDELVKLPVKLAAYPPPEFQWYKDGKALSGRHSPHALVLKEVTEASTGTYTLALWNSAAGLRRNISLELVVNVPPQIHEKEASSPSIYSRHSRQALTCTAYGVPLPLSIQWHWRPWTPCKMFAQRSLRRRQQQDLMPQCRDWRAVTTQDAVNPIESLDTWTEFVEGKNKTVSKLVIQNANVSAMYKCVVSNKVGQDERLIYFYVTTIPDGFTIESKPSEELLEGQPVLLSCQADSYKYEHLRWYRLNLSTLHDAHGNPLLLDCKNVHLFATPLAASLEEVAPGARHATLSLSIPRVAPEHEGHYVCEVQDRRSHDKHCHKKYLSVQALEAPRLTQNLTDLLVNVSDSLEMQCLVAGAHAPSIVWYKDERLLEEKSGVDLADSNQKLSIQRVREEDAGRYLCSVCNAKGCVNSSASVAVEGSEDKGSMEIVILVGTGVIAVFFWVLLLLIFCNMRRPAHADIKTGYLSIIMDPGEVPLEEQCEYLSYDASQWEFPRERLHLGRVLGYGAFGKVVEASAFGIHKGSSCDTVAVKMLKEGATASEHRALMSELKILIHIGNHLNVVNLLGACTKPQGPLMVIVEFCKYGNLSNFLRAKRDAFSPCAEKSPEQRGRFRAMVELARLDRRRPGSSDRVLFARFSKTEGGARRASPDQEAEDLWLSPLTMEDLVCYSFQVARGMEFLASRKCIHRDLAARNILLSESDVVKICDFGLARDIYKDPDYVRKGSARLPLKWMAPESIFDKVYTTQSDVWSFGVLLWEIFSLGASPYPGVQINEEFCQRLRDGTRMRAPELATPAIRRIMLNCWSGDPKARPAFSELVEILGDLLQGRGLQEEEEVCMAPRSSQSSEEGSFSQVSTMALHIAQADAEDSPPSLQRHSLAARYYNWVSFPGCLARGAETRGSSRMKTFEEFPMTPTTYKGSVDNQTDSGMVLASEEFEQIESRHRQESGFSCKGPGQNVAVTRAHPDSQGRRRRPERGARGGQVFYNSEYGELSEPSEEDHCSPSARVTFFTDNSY

Row | SMILES | inhibition [1] [%] | inhibition [2] [%] | inhibition [3] [%] | inhibition [4] [%] | inhibition [5] [%] | inhibition [6] [%] | inhibition [7] [%] | inhibition [8] [%] | inhibition [9] [%] | inhibition [10] [%] | inhibition [11] [%] | inhibition [12] [%] | inhibition [13] [%] | inhibition [14] [%] | inhibition [15] [%] | inhibition [16] [%] | inhibition [17] [%] | inhibition [18] [%] | inhibition [19] [%] | inhibition [20] [%]
1 | Cc1cc(O)cc(C)c1/C=C/c1cncc(C(N)=O)c1 | 91.3 | 1.8 | 2.95 | 3.02 | 1.69 | 3.18 | 1.92 | 4.15 | 3.89 | 5.2 | 0.49 | 2.01 | 1.27 | 4.3 | 2.14 | 1.77 | 0.45 | 5.27 | 31.3 | 5.86
2 | NS(=O)(=O)c1ccc(N/N=C2\C(=O)Nc3cccc(CCc4ccncc4)c32)cc1 | 3.03 | 2.1 | 1.7 | 1.25 | 0.63 | -2.2 | -0.1 | 0.71 | 0.86 | 2.93 | -6.07 | -0.07 | 1.59 | 20.8 | 64 | 30.1 | 47.9 | 39.9 | 46.2 | 2.64
3 | CS(=O)(=O)CCNCc1ccc(-c2ccc3ncnc(Nc4ccc(OCc5cccc(C(F)(F)F)c5)cc4)c3c2)o1 | 4.77 | 3.08 | 8.21 | 7.25 | 6.57 | 0.78 | 4.95 | 2.96 | 7.52 | 4.02 | 2.96 | 5.06 | 6.5 | 7.15 | 1.14 | 8.65 | 15.4 | 3.92 | 9.05 | 2.75
